# Experimental data taken from PubChem BioAssay (NCATS).
# Active and inactive are the calls of the source. Where a call stands in place of a potency, no number is given. Calls come from the whole dose curve; as a rule, active = well fitted inhibition curve with a large enough effect; inconclusive = small, poorly fitted or top-dose-only effect; inactive = flat fitted curve, though single readings scatter.
# Molecular target: ATP-dependent DNA helicase Q1 (Homo sapiens) (UniProt P46063)
# Test: qHTS Validation Assay for Inhibitors of RecQ-Like Dna Helicase 1 (RECQ1) (AID 2353)
# Conditions: recombinant RECQ1 helicase DNA unwinding assay; series mostly up to 25.6 µM
# Excerpt: Survival of cells and the faithful propagation of the genome depend on elaborate mechanisms of detecting and repairing DNA damage. Treatment of advanced cancer relies on radiation therapy or chemotherapy, which kill cancer cells by causing extensive DNA damage. It is often found, that cancer cells develop resistance to therapy through enhanced activity of DNA repair functions; this has led to an increased interest in developing drugs that interfere with DNA repair, which could sensitize cancer cells to conventional therapy.
# This validation qHTS assay pertains to human RECQ1, which is important in resolving abnormal DNA structures formed during replication or homologous recombination. Shutting down the expression of RECQ1 leads to chromosomal instability and higher radiation sensitivity in cultured cells.
# The validation assay was a fluorescence quenching based kinetic qHTS for RECQ1 Helicase DNA unwinding. The activity was measured as ATP-dependent separation of a 20-bp DNA duplex extended by 30-nt single-stranded tails (forked duplex). The forked DNA substrate was tagged with rhodamine fluorophore (carboxytetramethyl rhodamine, TAMRA) and BHQ-2 (Black Hole Quencher 2) dark quencher. Strand separation results in an increase in the fluorescence of TAMRA (excitation 525 nm, emission 598 nm). This substrate construct operates in a red-shifted region where very few compound library members have been noted to fluoresce (PubChem AIDs 593 and 594). An additional feature of the assay is the inclusion of 2.5 ug/ml poly (dIdC), to reduce interference by compounds such as DNA intercalators, a major source of false inhibitors.
# Opher Gileadi, Structural Genomics Consortium, University of Oxford
# Screening Center PI: Austin, C.P.
# Screening Center: NIH Chemical Genomics Center [NCGC]
# Three uL of reaction buffer (25 mM Tris-HCl (pH 8.0), 5 mM NaCl, 2 mM MgCl2, 1mM DTT, 0.01% Tween- 20, and 2.5 ug/ml poly(dI-dC), including enzyme (50 nM RECQ1T1), were dispensed into a 1536-well Greiner black assay plate via solenoid-valve based nanoliter dispensers. Compounds (23 nl each in columns 5-48) and control (23 nl each in column 2 as dose-response) were transferred via a Kalypsys pintool equipped with a 1536-pin array. The plates were incubated for 15 min at room temperature, and then 1 ul of substrates (200 nM DNA and 2 mM ATP, final concentrations) was added to start the reaction. The plate was transferred into a ViewLux high-throughput CCD imager where the reaction progress was measured in a discontinuous kinetic mode (two reads spaced 2 hours apart, with intermediate room temperature incubation of the covered assay plate) by using standard red-fluorescence optics (excitation filter 525 nm, emission filter 598 nm). Enzyme-free and vehicle (DMSO) controls were included for signal normalization.
# Potency is the fitted concentration of half-maximal effect.
# Chain of ATP-dependent DNA helicase Q1 (Homo sapiens) (P46063 whole entry, looked up): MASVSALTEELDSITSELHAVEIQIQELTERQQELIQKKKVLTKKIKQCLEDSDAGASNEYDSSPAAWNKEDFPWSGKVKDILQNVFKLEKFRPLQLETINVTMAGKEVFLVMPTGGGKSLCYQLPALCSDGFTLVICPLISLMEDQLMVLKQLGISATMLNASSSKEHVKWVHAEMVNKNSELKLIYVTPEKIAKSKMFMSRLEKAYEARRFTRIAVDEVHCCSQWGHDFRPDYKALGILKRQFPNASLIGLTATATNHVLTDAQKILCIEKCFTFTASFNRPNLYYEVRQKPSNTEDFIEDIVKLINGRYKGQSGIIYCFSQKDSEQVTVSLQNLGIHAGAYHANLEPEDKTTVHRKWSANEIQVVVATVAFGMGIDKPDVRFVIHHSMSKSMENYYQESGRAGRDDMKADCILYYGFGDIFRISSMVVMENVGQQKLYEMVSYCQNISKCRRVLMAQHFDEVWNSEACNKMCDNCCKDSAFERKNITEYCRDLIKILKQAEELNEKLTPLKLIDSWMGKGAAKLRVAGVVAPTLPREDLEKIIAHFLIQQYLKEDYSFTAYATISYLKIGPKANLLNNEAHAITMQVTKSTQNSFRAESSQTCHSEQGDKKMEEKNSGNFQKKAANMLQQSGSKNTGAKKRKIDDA
row,SMILES,Potency
1,CC(C)(C)c1onc(OCP(=O)(O)O)c1CC(N)C(=O)O (stereo not given),inactive
2,Cc1cc(N)c2ccccc2[n+]1CCCCCCCCCC[n+]1c(C)cc(N)c2ccccc21,inactive
3,CSc1ccc2c(c1)C(N1CCN(C)CC1)Cc1ccccc1S2 (stereo not given),inactive
4,Nc1cc(=O)[nH]c(N)n1,inactive
5,C[C@H]1O[C@@H](n2cc(F)c(=O)[nH]c2=O)[C@H](O)[C@@H]1O,inactive
6,CC(=O)OCC(=O)[C@@]1(O)CC[C@H]2[C@@H]3CCC4=CC(=O)CC[C@]4(C)[C@H]3C(=O)C[C@@]21C,inactive
7,CC1=C(CC(=O)O)c2cc(F)ccc2/C1=C\c1ccc(S(C)(=O)=O)cc1,inactive
8,CNCCC(Oc1ccc(C(F)(F)F)cc1)c1ccccc1 (stereo not given),inactive
9,CN(C)CCCN1c2ccccc2Sc2ccc(Cl)cc21,inactive
10,OCc1cc(C(O)CNCCCCCCOCCCCc2ccccc2)ccc1O (stereo not given),inactive
11,NC(N)=NCCC[C@H](N)C(=O)O,inactive
12,CC(C)NC[C@H](O)c1ccc(O)c(O)c1,inactive
13,CCN(CC)CCOC(=O)C1(C2CCCCC2)CCCCC1,inactive
14,CCCCCCCCCCCCCCCC(=O)NCCO,inactive
15,OCCN1CCN(CCCN2c3ccccc3Sc3ccc(Cl)cc32)CC1,inactive
16,O=C1N=C(O)CN1/N=C/c1ccc(-c2ccc([N+](=O)[O-])cc2)o1,inactive
17,NC1CCN(c2cccc(Cl)n2)CC1,inactive
18,N=c1c[n+](N2CCOCC2)[n-]o1,inactive
19,COC(=O)C1=C(C)NC(C)=C(C(=O)OC)C1c1ccccc1[N+](=O)[O-],inactive
20,CC(CN1c2ccccc2Sc2ccccc21)N(C)C (stereo not given),inactive

row,SMILES,Potency
1,CNC(=O)Oc1ccc2c(c1)[C@]1(C)CCN(C)[C@@H]1N2C,inactive
2,CN(C)CCCN1c2ccccc2CCc2ccccc21,inactive
3,CC(C)C(=O)c1c(C(C)C)nn2ccccc12,inactive
4,CSc1ccc2c(c1)N(CCC1CCCCN1C)c1ccccc1S2 (stereo not given),inactive
5,CC(CN(C)C)CN1c2ccccc2CCc2ccccc21 (stereo not given),inactive
6,C[C@](N)(Cc1ccc(O)cc1)C(=O)O,inactive
7,C=Cc1c(C)c2cc3[nH]c(cc4nc(cc5nc(cc1[nH]2)C(C)=C5CCC(=O)O)C(CCC(=O)O)=C4C)c(C)c3C=C,11.2 µM (active)
8,CNCCCC1c2ccccc2C=Cc2ccccc21,inactive
9,CN(C)CCOC(C)(c1ccccc1)c1ccccn1 (stereo not given),inactive
10,CCN(CC)CCNC(=O)c1cc(Cl)c(N)cc1OC,inactive
11,CN(C)CC[C@@H](c1ccc(Cl)cc1)c1ccccn1,inactive
12,CC1=C(/C=C/C(C)=C/C=C/C(C)=C/C(=O)O)C(C)(C)CCC1,inactive
13,CN(C)CCC=C1c2ccccc2CCc2ccccc21,inactive
14,C#CCN(C)Cc1ccccc1,inactive
15,CC1=C(CC(=O)O)c2cc(F)ccc2/C1=C\c1ccc(S(C)=O)cc1 (stereo not given),inactive
16,CN1CCN(C2Cc3ccccc3Sc3ccc(Cl)cc32)CC1 (stereo not given),inactive
17,CCCn1cnc2c1c(=O)n(CCCCC(C)=O)c(=O)n2C,inactive
18,NC(=O)c1ncn([C@@H]2O[C@H](CO)[C@@H](O)[C@H]2O)n1,inactive
19,CC(C)(C(=O)O)c1ccc(C(O)CCCN2CCC(C(O)(c3ccccc3)c3ccccc3)CC2)cc1 (stereo not given),inactive
20,C[C@]12CC[C@@H]3c4ccc(O)cc4CC[C@H]3[C@@H]1CCC2=O,inactive
